PubChem BioAssay (NCATS)
Values without a mark were called inactive. Activity calls are given as the source filed them. Calls follow the shape of the dose curve; as a rule, active = well fitted inhibition curve with a large enough effect; inconclusive = small, poorly fitted or top-dose-only effect; inactive = flat fitted curve, though single readings scatter.

biological target: DNA dC->dU-editing enzyme APOBEC-3G (Homo sapiens) (UniProt Q9HC16); test: qHTS for inhibitors of Vif-A3G interactions: Validation (AID 588379); conditions: Vif-A3G protein interaction assay; series mostly up to 46.1 µM; activity change, negative = inhibition: at the top concentration; as to activity change, negative = inhibition: 0% is about no effect
Sequence (Q9HC16 whole entry, looked up): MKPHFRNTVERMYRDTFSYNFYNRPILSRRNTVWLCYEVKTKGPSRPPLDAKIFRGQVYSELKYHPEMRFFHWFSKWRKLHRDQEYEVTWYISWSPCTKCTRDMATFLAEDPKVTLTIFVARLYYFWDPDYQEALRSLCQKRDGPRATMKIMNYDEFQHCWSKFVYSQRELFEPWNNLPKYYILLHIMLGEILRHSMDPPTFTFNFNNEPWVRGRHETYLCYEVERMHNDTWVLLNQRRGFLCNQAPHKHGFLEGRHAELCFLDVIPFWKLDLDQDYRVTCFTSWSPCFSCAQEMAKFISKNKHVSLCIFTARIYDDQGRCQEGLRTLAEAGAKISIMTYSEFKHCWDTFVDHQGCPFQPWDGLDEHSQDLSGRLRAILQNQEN
Text: The recent discovery and characterization of host restriction factors, which provide a potent defense to invading retroviruses, has provided new targets for antiviral drug development. APOBEC3G (A3G) and APOBEC3F (A3F) are potent cytidine deaminases that block HIV-1 replication; HIV-1 expresses the Vif protein, which counteracts A3G and A3F by binding to them and inducing their proteasomal degradation.
The Vif-A3G and Vif-A3F interactions provide two potential targets for development of small molecules which can interfere with the ability of Vif to degrade A3G or A3F. […] To identify inhibitors that can interfere with Vif mediated degradation of A3G and A3F, we have developed Hela cell lines that stably express A3G or A3F tagged with eYFP at the C-terminal end (A3G-eYFP or A3F-eYFP, respectively) and Vif. In the absence of an inhibitor, Vif induces degradation of A3G-eYFP and A3F-eYFP, and the cells are not fluorescent. In the presence of an inhibitor, it is expected that Vif will be unable to degrade A3G-eYFP and/or A3F-eYFP, resulting in an increase in yellow fluorescence. In this assays Vif A3G was screened against the Molecular Library Small Molecile Repository (MLSMR).
NIH Chemical Genomics Center [NCGC]
NIH Molecular Libraries Probe Centers Network [MLPCN]
Assay Submitter (PI): Vinay Pathak, National Cancer Institute
5 uL of 700 cells/well of A3G-YFP cells are dispensed into black, clear bottom plates. The plates are incubated overnight at 37 deg C. 23 nL of compounds are added by pintool. The plates are incubated overnight at 37 deg C and then read on the TTP Acumen (Ex 488/ Em 500-530).
Potency is read from the fitted curve at half-maximal effect.

Row | SMILES | activity change, negative = inhibition | Potency
1 | Fc1ccc(C(OCCN2CCN(C/C=C\c3ccccc3)CC2)c2ccc(F)cc2)cc1 | -2.14% | 
2 | NC[C@H](CS(=O)(=O)O)c1ccc(Cl)cc1 | 1.84% | 
3 | C/C(=C\[C@@H](N)C(=O)O)CP(=O)(O)O | -7.67% | 
4 | NC[C@H](CP(=O)(O)O)c1ccc(Cl)cc1 | -0.252% | 
5 | Oc1ccc2c3c1O[C@H]1c4oc5ccccc5c4C[C@]4(O)[C@H](C2)N(CC2CC2)CC[C@@]314 | -6.32% | 
6 | COc1ccc2c3c([nH]c2c1)C(C)=NCC3 | -2.19% | 
7 | CN1[C@@H]2CC[C@H]1CC(OC(c1ccc(F)cc1)c1ccc(F)cc1)C2 (stereo not given in full) | 0.585% | 
8 | CCCn1c(C)c(C(=O)c2cccc3ccccc23)c2ccccc21 | 0.682% | 
9 | N[C@@H](Cn1cc(I)c(=O)[nH]c1=O)C(=O)O | 3.33% | 
10 | COc1ccn(C)c(=O)c1C#N | -3.56% | 
11 | C[C@H](N)Cc1cnc[nH]1 | -4.09% | 
12 | COc1ccc(CNC(=O)/C=C\c2ccc3[nH]cc(CCN(C)C)c3c2)cc1 | 0.327% | 
13 | CCCCCCC[n+]1ccc(-c2cc[n+](CCCCCCC)cc2)cc1 | 3.7% | 
14 | CN1CCc2cc3c(cc2C1C1OC(=O)c2c1ccc1c2OCO1)OCO3 (stereo not given) | 1.84% | 
15 | CC[N+](CC)(CCCNC1=CC(=O)C(NCCC[N+](CC)(CC)Cc2ccccc2)=CC1=O)Cc1ccccc1 | 5.32% | 
16 | Clc1cncc(N2CCNCC2)n1 | 3.86% | 
17 | C[C@H]1C[C@H](C)C(=O)[C@@H]([C@H](O)CC2CC(=O)NC(=O)C2)C1 | -5.31% | 
18 | Ic1cncc(OC[C@@H]2CCN2)c1 | 2.99% | 
19 | Nc1nc2ccc(Cl)cc2c2nc(-c3ccco3)nn12 |  | 0.596 µM (active)
20 | CN1C[C@H](CNC(=O)OCc2ccccc2)C[C@H]2c3cccc4c3c(cn4C)C[C@@H]21 | -10.4% | 

Row | SMILES | activity change, negative = inhibition | Potency
21 | NC(=NCCc1ccc(I)cc1)SCCCc1cnc[nH]1 | 2.93% | 
22 | CS(=O)(=O)Nc1ccc(Cc2noc(-c3ccc4[nH]cc(CCN)c4c3)n2)cc1 | -0.484% | 
23 | O=C(O)Cc1cccnc1C(=O)O | -4.38% | 
24 | CCCOc1ccc2[nH]cc(C3=CCNCC3)c2n1 | -2.57% | 
25 | CCOC(OCC)P(=O)(O)CCCN | -0.148% | 
26 | O=C(CCCN1CCC2(CC1)C(=O)N(Cc1cccc(F)c1)CN2c1ccccc1)c1ccc(F)cc1 | -0.239% | 
27 | COC(=O)CN1CN(c2ccccc2)C2(CCN(Cc3ccc4ccccc4c3)CC2)C1=O | -1.87% | 
28 | O=C(/C=C\c1ccc(Cl)cc1)N[C@@]12CCC(=O)[C@@H]3Oc4c(O)ccc5c4[C@@]31CCN(CC1CC1)[C@@H]2C5 | -2.37% | 
29 | O=C1Nc2cc(Cl)c(Cl)cc2N2CCNC[C@H]12 | -1.46% | 
30 | Cc1ccc(C[N+](C)(C)C)o1 | -1.56% | 
31 | C[C@](N)(CCP(=O)(O)O)C(=O)O | 1.37% | 
32 | O=C(Cc1ccc(Cl)c(Cl)c1)N1CCCC[C@H]1CN1CCCC1 | 0.849% | 
33 | Clc1ccc([C@@H]2C[C@H]3CC[C@@H]2N3)cn1 | 6.01% | 
34 | O=C(O)[C@@H]1C[C@H]2C[C@@H](CP(=O)(O)O)CC[C@H]2CN1 | -0.758% | 
35 | CN(C(=O)Cc1ccc(Cl)c(Cl)c1)[C@@H](CN1CCCC1)c1cccc(OCC(=O)O)c1 | -11.7% | 
36 | C[C@@H](C(=O)OC1C[C@H]2CC[C@@H](C1)N2C)c1ccc(Br)cc1 (stereo not given in full) | 6.85% | 
37 | CN1Cc2ccccc2[C@@H]2c3cccc4[nH]cc(c34)C[C@H]21 |  | 26.6 µM (active)
38 | NCCCP(=O)(O)CC1CCCCC1 | 0.307% | 
39 | CP(=O)(O)CCCN | 0.0973% | 
40 | O=C1CC[C@@]2(O)[C@H]3Cc4ccc(O)c5c4[C@@]2(CCN3CC2CC2)[C@@H]1O5 | 1.6% | 
